Test systems include DU-145 prostate; K-562 leukemia; MALME-3M melanoma; MDA-MB-231 breast; RXF 393 renal; SF-268 CNS; SF-295 CNS; SF-539 CNS; UACC-257 melanoma; M14 melanoma; HCT-15 colon; HT29 colon; SNB-75 CNS; SNB-19 CNS; U251 CNS; PC-3 prostate; SK-MEL-5 melanoma; UACC-62 melanoma; LOX IMVI melanoma; SK-MEL-28 melanoma.
Assay in all cases: NCI-60 one-dose screen, 48 h (100 = growth as untreated, 0 = no growth, -100 = all killed)
Common to all, as to settings: 10 µM unless noted

Each structure is given as a SMILES string. About 83,000 compounds went through this panel and 20% of them were active in at least one assay; those are over-represented in the sample as a whole.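 48-hour exposure, single concentration, 96-well plates; percent growth endpoint where 0 means no net growth. Active: below 10.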 Unmarked numbers belong to inactive results. Calls of active or inactive are those of the source.

`Cc1ccc(NC(=O)c2nc(S(C)(=O)=O)oc2-c2ccc(F)cc2)cc1Nc1ccc2ncn(C)c(=O)c2c1`: the growth in the test on DU-145 prostate was 57.8%; with K-562 leukemia, -22.8% (active); with MALME-3M melanoma, 23.7%; in the test with MDA-MB-231 breast, 31%; in the test on RXF 393 renal it was 45%; with SF-268 CNS, 68.3%. Also, the growth was 98.8% in the test on SF-295 CNS; 95.3% in the test with SF-539 CNS; 82.5% in the test on UACC-257 melanoma; 39.4% in the test with M14 melanoma; 3.34% (active) in the test with HCT-15 colon; 15.8% with HT29 colon. Also, the growth in the test on SNB-75 CNS is 105%; with SNB-19 CNS, 126%; in the test with U251 CNS, 69.7%; with PC-3 prostate, 88.6%; with SK-MEL-5 melanoma it was 78.9%; in the test with UACC-62 melanoma, 85.8%. Moreover, the results for the growth with LOX IMVI melanoma and in the test on SK-MEL-28 melanoma were -71.5% (active) and 82.1%, respectively.

Turning to `COc1ccc(-c2nsc3c2NC(=O)CC3c2cccc(F)c2)cc1` (stereo not given), the growth was 53.7% in the test on DU-145 prostate; 13.9% in the test on K-562 leukemia; 42.7% in the test on MALME-3M melanoma; 44.7% in the test on MDA-MB-231 breast; 50.9% with RXF 393 renal; 62% with SF-268 CNS. The growth was 61.5% in the test with SF-295 CNS; 54.7% with SF-539 CNS; 65.7% in the test with UACC-257 melanoma; 32.6% with M14 melanoma; 23% in the test with HCT-15 colon; 10.4% with HT29 colon. Further, the growth is 68.5% in the test on SNB-75 CNS; 82.7% in the test on SNB-19 CNS; 45.6% in the test on U251 CNS; 49.4% with PC-3 prostate; 32.5% in the test on SK-MEL-5 melanoma; 48.5% in the test on UACC-62 melanoma. The growth with LOX IMVI melanoma was 50.9%; with SK-MEL-28 melanoma, 65.4%.

Consider `COc1ccc(/C=C2\N=C(c3cccnc3)N(c3ccccc3)NC2=O)cc1`, for which the growth in the test with DU-145 prostate was 104%; in the test with K-562 leukemia, 107%; in the test with MALME-3M melanoma, 97.4%; in the test on MDA-MB-231 breast, 92.1%; with RXF 393 renal, 89.9%; in the test with SF-268 CNS, 91.9%. For the same molecule, the growth with SF-295 CNS was 95.2%; with SF-539 CNS, 103%; in the test on UACC-257 melanoma, 102%; in the test with M14 melanoma, 92.8%; in the test on HCT-15 colon it was 95.1%; in the test with HT29 colon, 107%. Also, the growth in the test with SNB-75 CNS is 80.6%; in the test with SNB-19 CNS, 96.8%; in the test with U251 CNS it was 106%; in the test with PC-3 prostate, 74.2%; with SK-MEL-5 melanoma, 98.7%; in the test with UACC-62 melanoma it was 95.4%. For the same molecule, the growth with LOX IMVI melanoma is 92.7%; in the test on SK-MEL-28 melanoma, 129%.

Regarding `O=c1[nH]c2cc(Cl)c(Cl)cc2o1`, the growth with DU-145 prostate was 113%; with K-562 leukemia, 102%; in the test with MALME-3M melanoma, 117%; in the test on MDA-MB-231 breast, 100%; in the test with RXF 393 renal it was 135%; in the test with SF-268 CNS, 103%. Besides, the growth in the test on SF-295 CNS was 55.9%; in the test on SF-539 CNS it was 105%; in the test on UACC-257 melanoma, 114%; in the test with M14 melanoma, 105%; in the test on HCT-15 colon it was 101%; in the test with HT29 colon, 112%. For the same molecule, the growth in the test on SNB-75 CNS is 92.5%; in the test with SNB-19 CNS it was 109%; with U251 CNS, 95.1%; in the test with PC-3 prostate, 64.6%; in the test on SK-MEL-5 melanoma, 115%; in the test with UACC-62 melanoma, 92.8%. For the same molecule, the growth is 99.4% with LOX IMVI melanoma and 116% in the test on SK-MEL-28 melanoma.

Turning to `O=C(O)/C=C(\c1nc2ccc([N+](=O)[O-])cc2[nH]1)c1cc(Cl)ccc1O`, the growth in the test with DU-145 prostate is 39.9%; with K-562 leukemia, 14.7%; with MALME-3M melanoma, 6.7% (active); in the test on MDA-MB-231 breast, 13.1%; in the test with RXF 393 renal it was 39.1%; in the test with SF-268 CNS, 32.2%. The growth with SF-295 CNS was 21.6%; in the test on SF-539 CNS it was 26.3%; in the test on UACC-257 melanoma, 17.8%; in the test with M14 melanoma, 25.8%; in the test with HCT-15 colon, 21.1%; in the test on HT29 colon, 36.2%. For the same molecule, the growth in the test with SNB-75 CNS was 50.4%; with SNB-19 CNS, 18.5%; in the test with U251 CNS, 16.9%; in the test on PC-3 prostate, 14.1%; in the test with SK-MEL-5 melanoma, -28% (active); with UACC-62 melanoma it was -3.61% (active). Further, the growth in the test with LOX IMVI melanoma was 21%; with SK-MEL-28 melanoma it was 20.8%.

As for `COc1ccc(OC)c(Nc2nc(-c3c(C)nc4sccn34)cs2)c1`, the growth with DU-145 prostate was 81.7%; in the test on K-562 leukemia, 27.8%; in the test with MALME-3M melanoma it was 88.9%; in the test with MDA-MB-231 breast, 71.1%; in the test with RXF 393 renal, 83.5%; with SF-268 CNS, 102%. Moreover, the growth in the test on SF-295 CNS is 52.8%; in the test with SF-539 CNS, 75.7%; with UACC-257 melanoma, 81%; in the test on M14 melanoma it was 78.6%; in the test with HCT-15 colon, 73.6%; in the test on HT29 colon, 73.6%. Also, the growth was 78.4% in the test on SNB-75 CNS; 96.9% in the test with SNB-19 CNS; 89.5% in the test on U251 CNS; 37.6% in the test with PC-3 prostate; 18.8% in the test with SK-MEL-5 melanoma; 79.6% with UACC-62 melanoma. The growth in the test with LOX IMVI melanoma is 83.4%; with SK-MEL-28 melanoma, 101%.

Regarding `COc1ccc(C2=NN(C=O)C(c3ccc(OS(=O)(=O)c4ccc(C)cc4)c(OC)c3)C2)cc1` (stereo not given), the growth is 72.8% in the test on DU-145 prostate; 16% in the test with K-562 leukemia; 45.9% in the test with MALME-3M melanoma; 56.4% in the test on MDA-MB-231 breast; 82.7% in the test on RXF 393 renal; 68.7% in the test on SF-268 CNS. Besides, the growth was 41.6% in the test with SF-295 CNS; 66.9% in the test on SF-539 CNS; 42.9% in the test with UACC-257 melanoma; 58.8% with M14 melanoma; 61.8% in the test on HCT-15 colon; 35% in the test with HT29 colon. The growth in the test on SNB-75 CNS was 68.9%; in the test on SNB-19 CNS, 62.5%; with U251 CNS, 60.3%; with PC-3 prostate it was 48.4%; in the test with SK-MEL-5 melanoma, 6.93% (active); in the test on UACC-62 melanoma it was 50.1%. Further, the growth with LOX IMVI melanoma was 57.3%; with SK-MEL-28 melanoma, 75.5%.

As for `CC(OC(=O)Nc1cccc(Cl)c1)C(=O)O` (stereo not given), the growth in the test with DU-145 prostate was 113%; in the test on K-562 leukemia, 92.3%; with MALME-3M melanoma, 116%; in the test on MDA-MB-231 breast, 109%; with RXF 393 renal it was 98.4%; with SF-268 CNS it was 99.6%. Also, the growth is 75.3% with SF-295 CNS; 99.1% in the test on SF-539 CNS; 91.5% with UACC-257 melanoma; 95.5% with M14 melanoma; 104% with HCT-15 colon; 102% with HT29 colon. Also, the growth with SNB-75 CNS was 84.6%; with SNB-19 CNS, 96.6%; in the test on U251 CNS, 102%; in the test with PC-3 prostate, 93%; in the test with SK-MEL-5 melanoma, 107%; in the test with UACC-62 melanoma, 91.8%. Further, the growth in the test on LOX IMVI melanoma was 96.9%; in the test with SK-MEL-28 melanoma it was 112%.

Source of the values: PubChem BioAssay (NCI).
